Screen size: about 65,000 compounds; about 3,600 (5.5%) were called active. The full list was thinned out, with actives kept by preference. A number with no mark means an inactive call.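 Rule for the calls: active = at 10 µM, mean starting fluorescence two-fold or more over control wells; inactive = the rest.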

The nature of the assay: intrinsic fluorescence of library compounds, ex339/em460 – biochemical, MLSMR library, data from DPM-DC assay, artefact control, profiling panel (AID 709).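 Note: signal is the first read of a kinetic run.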 To be noted: compound autofluorescence, ex339/em460 nm, NADH buffer; at 10 µM; active compounds read high; 1 = no-compound wells, NADH background.
Consider `CCCOc1ccc2c3c(c(=O)oc2c1OCCC)CCC3`, for which the fluorescence fold increase is 2.13 (active).

As for `O=C1c2ccccc2-c2ncnc3c(N4CCOCC4)cc(N4CCOCC4)c1c23`, the fluorescence fold increase is 1.04. Consider `COC(=O)c1sc(NC(=O)c2ccc(OC)cc2OC)nc1C`, for which the fluorescence fold increase is 2.06 (active). The same measure for `C=CCc1cccc2cc(C(=O)OCC)c(=O)oc12`: 1.21; for `C/C(=C\c1ccco1)C1Nc2cccc3cccc(c23)N1`: 1.19.

Regarding `O=C(NCc1cccs1)c1ccc2c(c1)ncn2C1CCCC1`, the fluorescence fold increase was 1.03. Under `CC1CCCN(C(=O)Cn2c(=O)oc3ccccc32)C1` (stereo unspecified) stands 1.09.

Take `CC1(C)CC(=O)NC=C(c2ccccc2)C1`: the fluorescence fold increase was 1.06. As for `CCCC(=O)Nc1cc(OCC)c(NC(=O)NC2CCCCC2)cc1OCC`, the fluorescence fold increase is 1.11. The same measure for `O=C(Cn1nnc2ccccc2c1=O)Nc1cc(C(F)(F)F)ccc1N1CCOCC1`: 1.02. In the case of `CC(C)OC(=O)C(C#N)c1nc2ccccc2nc1N1CCN(Cc2ccccc2)CC1` (stereo unspecified), the fluorescence fold increase was 1.82.

In the case of `O=C(CC(NCCN1CCOCC1)C(=O)O)Nc1cccc(Cl)c1` (stereo unspecified), the fluorescence fold increase is 1.1. The same measure for `Cc1ccc(S(=O)(=O)N2CCC(C(=O)N[C@@H](C)C(=O)NCCc3ccccc3)CC2)cc1`: 1.11; for `N#Cc1c2c(c(N3CCN(CCO)CC3)n3c1nc1ccccc13)CCCC2`: 1.53; for `O=C(CSc1nnc(-c2ccccn2)n1-c1ccccc1)Nc1ccc2c(c1)OCO2`: 1.08. Turning to `CCOC(=O)N1CCC(NC(=O)CN2C(=O)COc3ccc(C(C)(C)C)cc32)CC1`, the fluorescence fold increase is 1.02.

Take `CC(=O)c1ccc(NC(=O)N[C@@H](Cc2ccccc2)C(=O)O)cc1`: the fluorescence fold increase was 1.09.

For the molecule `O=c1[nH]c(=O)n(Cc2ccco2)c2c1C(C(F)(F)F)(C(F)(F)F)N=C(c1ccco1)N2`, the fluorescence fold increase was 1.16.

In the case of `CCC(C)(NC(=O)c1ccccn1)C(=O)NC1CCCCC1` (stereo unspecified), the fluorescence fold increase is 1.14. As to `COc1ccc(-c2c3c(=O)n(C)c(=O)n(C)c3cn2-c2cccc(OC)c2)cc1`, the fluorescence fold increase is 1.94.

Regarding `CCOc1ccc2[nH]c(=O)c(CN(CCCO)C(C)=O)cc2c1`, the fluorescence fold increase was 3.27 (active).

With `O=C1C2(c3ccccc3)CN(CCCO)CC1(c1ccccc1)CN(CCCO)C2`, the fluorescence fold increase was 1.

Turning to `Cn1c(=NC(=O)c2ccco2)sc2cccc(F)c21`, the fluorescence fold increase is 1.85. The same measure for `COc1ccc2[nH]c3c(=O)n(Cc4ccco4)cnc3c2c1`: 3.87 (active); for `CCOC(=O)N1CCN(C(=O)c2cc3c(-c4ccc(Cl)cc4)nn(C)c3s2)CC1`: 1.19; for `Cc1ccc(NC(=O)c2nc[nH]c2C(=O)N2CCCCC2)c(C(=O)c2ccccc2)c1`: 1.13. Under `Cc1cc(C)c2c(c1)cc(C)c1nnc(SCC(=O)Nc3cc(C)on3)n12` stands 1.09; under `C=CCNc1nnc(C)c2ccccc12`, 1.09.

Take `Cc1cccc2cc(C#N)c(N3CCCC3)nc12`: the fluorescence fold increase is 1.58. Under `CCn1c(=N)c(S(=O)(=O)c2ccc(F)cc2)cc2c(=O)n3ccccc3nc21` stands 3.45 (active); under `CCOC(=O)c1[nH]c2ccc(OC)cc2c1NC(=O)CCN1CCN(Cc2ccccc2)CC1`, 2.37 (active).

For the origin of these results see PubChem BioAssay AID709 (SRMLSC, 2007).
